hgDAF12 agonist – H. glycines DAF-12 receptor agonists, primary screen, cell-based, luminescence, HEK293, GAL4 fusion, UAS-luciferase | Nuclear hormone receptor DAF-12 (Heterodera glycines), GAL4 fusion | HEK293 GAL4-hgDAF12 UAS-luciferase reporter, agonist luminescence; normalized to butyrate control | activation, % at 6.8 µM | hit rate 1.8% among 370,000 | AID 687014, 2013;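 active = activation above a cutoff set at the mean of all screened compounds plus 3 SD, cut at about 10% in these data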;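 also: 0% = DMSO wells and 100% = sodium butyrate wells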
AHR activator – AHR activators, primary screen, cell-based, luminescence, luciferase reporter, human | activation, % at 5 µM | hit rate 2.5% among 320,000 | Aryl hydrocarbon receptor (Homo sapiens), P35869 | AHR-responsive luciferase reporter cells; in the data active = activation above about 47%;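 also: 0% = vehicle wells and 100% = reference agonist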
ssDAF-12 act – S. stercoralis DAF-12 nuclear receptor activators, primary screen, cell-based, luminescence, HEK293, GRIP1 co-expression, lit1-tk-luc; HEK293 ssDAF-12/GRIP1 lit1-tk-luc reporter; % of 3 µM dafachronic acid response; activation, % at 6.8 µM; hit rate 1% among 370,000; AID 652126, 2013;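 active = activation above the mean over all tested compounds plus 3 SD, cut at about 0.9% in these data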;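 also: 0% = DMSO-only wells and 100% = 3 µM delta7-dafachronic acid wells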
hcDAF12 agonist – H. contortus DAF-12 nuclear receptor activators, primary screen, cell-based, luminescence, HEK293, lit1-tk-luc reporter | activation, % at 6.8 µM | HEK293 hcDAF-12 lit1-tk-luc reporter; 0% DMSO, 100% Δ7-dafachronic acid | hit rate 1.4% among 370,000;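 active = activation above the mean of all tested compounds plus 3 SD, cut at about 5.5% in these data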;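 also: 100% = response to 3 µM Δ7-dafachronic acid high control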
DAX1 inh-1 – DAX1 (NR0B1) inhibitors on StAR promoter, primary screen, cell-based, luminescence, SF-1 (NR5A1), full-length DAX-1. HEK293T StAR-luciferase reporter, SF-1/DAX-1 repression relief. inhibition, % at 6.8 µM. hit rate 1.1% among 370,000. AID 652010, 2013;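 active = inhibition above the mean over all tested compounds plus 3 SD, cut at about 3.6% in these data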;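 also: 0% = DAX-1 cells with DMSO and 100% = cells lacking DAX-1 with DMSO; higher inhibition means more luminescence from relief of DAX-1 repression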
DAX1 inh-2 – DAX1 (NR0B1) inhibitors, primary screen, cell-based, HEK293, Gal4-DAX1, luciferase luminescence; Nuclear receptor subfamily 0 group B member 1 (Homo sapiens), P51843; HEK293 Gal4-DAX1 luciferase reporter; inhibition, % at 6.75 µM; hit rate 0.99% among 340,000; AID 504766, 2011;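 active = inhibition above the mean over all tested compounds plus 3 SD, cut at about 4.2% in these data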;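 also: 0% = DAX1-transfected cells with DMSO and 100% = empty-vector control cells with DMSO; inhibition shows as a rise in luminescence from relieved DAX1 repression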
Target sequence (P51843 207-470 limits assumed): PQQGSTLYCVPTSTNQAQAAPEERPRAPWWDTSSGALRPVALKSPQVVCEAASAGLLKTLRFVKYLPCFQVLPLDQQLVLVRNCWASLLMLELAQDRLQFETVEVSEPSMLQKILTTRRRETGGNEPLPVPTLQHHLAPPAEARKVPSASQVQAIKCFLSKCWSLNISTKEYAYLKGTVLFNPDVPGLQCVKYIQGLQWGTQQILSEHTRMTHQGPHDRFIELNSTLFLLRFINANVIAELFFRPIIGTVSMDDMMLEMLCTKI
Numbers without * were called inactive; nt = no result given. Most compounds without a hit are left out; they make up all but 5.7% or so of the library.

SMILES | hgDAF12 agonist | AHR activator | ssDAF-12 act | hcDAF12 agonist | DAX1 inh-1 | DAX1 inh-2
CCn1c(COc2cccc3cccnc23)nnc1SCC(=O)O | -1.0 | -1.4 | -1.6 | -0.7 | 0.5 | 5.4*
CCOC(=O)N1CCN(C(=S)NC(C)(C)C)CC1 | 1.9 | 1.6 | -1.3 | -1.5 | 0.7 | 5.2*
Cc1ccc(OCC(=O)Nc2ccc3c(c2)OC(F)(F)O3)c([N+](=O)[O-])n1 | 1.0 | 1.4 | -1.6 | -4.5 | -0.3 | -0.6
CC(=O)N1CCN(C(=O)c2cc3c(s2)CCC(C)C3)CC1 (configuration not stated) | 5.5 | nt | 1.0* | 0.3 | 3.9* | 1.6
CCCCN1CC(COCc2ccccc2)Oc2cccc(Oc3cc(C)c(C)c(C)c3)c2S1(=O)=O (configuration not stated) | 0.8 | nt | -1.6 | -0.1 | -1.4 | 1.3
CC(C)C/C=C1\CCc2c([nH]c3ccccc23)C1=O | 6.6 | 63.6* | -0.4 | 0.5 | -0.2 | 0.9
O=C(C1CCCN(Cc2ccc(Br)cc2)C1)N1CCCCC1 (configuration not stated) | -5.4 | 4.6 | -2.0 | -3.6 | -0.8 | -2.2
O=C(CNC(=O)c1ccc(Cl)cc1)OCC(=O)N1CCCC1 | -2.6 | -0.7 | -1.2 | -1.0 | 0.4 | 1.1
COCCn1c(C)cc(/C=C2\NC(=S)N(C)C2=O)c1C | -1.5 | 56.9* | -1.6 | -0.2 | 0.1 | 1.2
Cc1[nH]n(-c2ccccc2)c(=O)c1C(c1ccc(C(=O)O)cc1)c1c(C)[nH]n(-c2ccccc2)c1=O | -4.7 | 15.6 | 2.1* | 1.6 | 0.3 | 0.1
O=C(CSc1nc2ccccc2s1)N/N=C/c1cc([N+](=O)[O-])ccc1O | 0.0 | 7.5 | -0.8 | 2.2 | 0.1 | -1.2
COc1ccc([N+](=O)[O-])cc1NC(=O)CSCc1ccc(Br)cc1 | 2.2 | 9.4 | 1.0* | 1.6 | 0.2 | -1.7
CC(=O)Nc1ccccc1 | -0.5 | -1.1 | -1.2 | -0.1 | -0.1 | 1.2
CCc1nnc(SCC(=O)Nc2ccc3c(c2)OCO3)n1CC | 0.2 | 50.3* | -1.2 | -2.8 | -0.5 | 0.7
NC(=O)N/N=C/c1sc(=O)n(-c2ccccc2)c1Cl | -0.1 | 6.0 | -0.1 | 2.1 | -0.8 | 0.6
CCCC(C)c1nnc(NC(=O)COc2ccc3c(c2)OCO3)s1 (configuration not stated) | 0.3 | 53.0* | -0.7 | -0.1 | -0.1 | -1.6
Cc1ccc(C(=O)Nc2ccc3c(c2)OCCO3)cc1 | 9.4 | nt | 0.3 | 0.8 | 1.2 | -4.2
O=[N+]([O-])c1ccc(N/N=C\c2cccnc2)nc1 | 0.6 | 6.3 | -2.1 | 1.4 | -0.4 | -0.8
O=C(C[n+]1ccccc1)N/N=C/c1c(F)cccc1Cl | 0.3 | -0.6 | -0.6 | 1.9 | -0.3 | -0.3
CCn1cnc2c1c(=O)n(CC(=O)NCC(C)C)c(=O)n2Cc1ccccc1 | -2.5 | -1.4 | -1.0 | 0.5 | 0.1 | 2.4
O=C(/C=C/c1ccccc1)Nc1cccnc1Cl | 9.7 | 20.3 | 1.8* | 2.0 | 1.8 | 1.7
Cc1ccc(-n2c(O)c(/C=N/c3ncn[nH]3)c3ccccc3c2=O)cc1 | -0.6 | -6.6 | -0.5 | -1.2 | 0.0 | -0.1
CCCc1cc(C(=O)NC2CCCCC2)no1 | 12.8* | 7.2 | 0.5 | 1.9 | 1.8 | 1.0
COc1cc2c3c(c1)c(N=NC(N)=S)c(O)n3C(C)(C)C=C2C | 0.0 | 7.4 | -0.2 | -1.2 | -0.4 | 7.1*
c1csc(-c2nc(CN3CCSCC3)cs2)c1 | 12.4* | 3.8 | -0.1 | 4.9 | 2.1 | -0.1
COc1ccc(-c2cn3ccccc3n2)cc1[N+](=O)[O-] | 11.3* | 1.7 | -0.7 | 1.8 | -0.1 | 2.1
Cc1cccc(NC(=O)c2onc3c2CCCC3)n1 | 12.8* | 9.0 | 0.0 | 4.8 | 4.1* | -3.7

Assay outcomes: PubChem, The Scripps Research Institute Molecular Screening Center
